Source: the supplement of paper PMC8728848
Many of the other results were omitted from the sample, so the strongest signals are more common in it than they were.

Assays:
Test in all cases: glycan array binding signal (z-score within array); higher = stronger binding
Conditions in all cases: glycan notation: IUPAC condensed, linker removed
[1] = biological target: Fuc(a1-2)Gal(b1-3)GalNAc(b1-4)[Neu5Ac(a2-3)]Gal(b1-4)Glc
Method in brief: (§1)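 The binding signal is a Z-score computed within each array and averaged over linkers. Arrays of the same protein sequence at different concentrations or buffers were also averaged together. Data originate from 3228 arrays in the Consortium for Functional Glycomics database, kept only where the protein sequence was available.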

Fuc(a1-2)Gal(b1-4)Glc6S = biological target: Fuc(a1-2)Gal(b1-4)Glc6S
Method in brief: as §1

Fuc(a1-2)Gal(b1-4)GlcNAc = biological target: Fuc(a1-2)Gal(b1-4)GlcNAc
Method in brief: as §1

[2] = biological target: Fuc(a1-2)Gal3S(b1-4)GlcNAc
Method in brief: as §1

[3] = biological target: Fuc(a1-2)[Gal(a1-3)]Gal(b1-3)GlcNAc(b1-3)GalNAc
Method in brief: as §1

[4] = biological target: Fuc(a1-2)[Gal(a1-3)]Gal(b1-3)GlcNAc(b1-6)GalNAc
Method in brief: as §1

[5] = biological target: Fuc(a1-2)[Gal(a1-3)]Gal(b1-4)Glc
Method in brief: as §1

[6] = biological target: Fuc(a1-2)[Gal(a1-3)]Gal(b1-4)GlcNAc(b1-2)Man(a1-3)[Fuc(a1-2)[Gal(a1-3)]Gal(b1-4)GlcNAc(b1-2)Man(a1-6)]Man(b1-4)GlcNAc(b1-4)[Fuc(a1-6)]GlcNAc
Method in brief: as §1

[7] = biological target: Fuc(a1-2)[GalNAc(a1-3)]Gal(b1-3)GlcNAc(b1-3)GalNAc
Method in brief: as §1

[8] = biological target: Fuc(a1-2)[GalNAc(a1-3)]Gal(b1-4)GlcNAc(b1-3)GalNAc
Method in brief: as §1

[9] = biological target: Fuc(a1-2)[GalNAc(a1-3)]Gal(b1-4)GlcNAc(b1-6)GalNAc
Method in brief: as §1

[10] = biological target: Fuc(a1-2)[GalNAc(a1-3)]Gal(b1-4)[Fuc(a1-3)]GlcNAc(b1-3)GalNAc
Method in brief: as §1

[11] = biological target: Fuc(a1-3)[Gal(b1-4)]GlcNAc(b1-3)Gal(b1-3)[Fuc(a1-4)]GlcNAc
Method in brief: as §1

[12] = biological target: Fuc(a1-3)[Gal3S(b1-4)]GlcNAc6S
Method in brief: as §1

[13] = biological target: Fuc(a1-3)[GalNAc(b1-4)]GlcNAc
Method in brief: as §1

Gal(a1-4)GlcNAc = biological target: Gal(a1-4)GlcNAc
Method in brief: as §1

Gal(b1-3)Gal = biological target: Gal(b1-3)Gal
Method in brief: as §1

Gal(b1-3)Gal(b1-4)GlcNAc = biological target: Gal(b1-3)Gal(b1-4)GlcNAc
Method in brief: as §1

[14] = biological target: Gal(b1-3)GalNAc(b1-4)Gal(b1-4)Glc
Method in brief: as §1

Gal(b1-3)GlcNAc = biological target: Gal(b1-3)GlcNAc
Method in brief: as §1

[15] = biological target: Gal(b1-3)GlcNAc(b1-6)Gal(b1-4)GlcNAc
Method in brief: as §1

[16] = biological target: Gal(b1-4)GlcNAc(b1-2)[Gal(b1-4)GlcNAc(b1-4)]Man(a1-3)[Gal(b1-4)GlcNAc(b1-2)Man(a1-6)]Man(b1-4)GlcNAc(b1-4)GlcNAc
Method in brief: as §1

[17] = biological target: Gal(b1-4)GlcNAc(b1-2)[Gal(b1-4)GlcNAc(b1-6)]Man(a1-6)[Gal(b1-4)GlcNAc(b1-2)Man(a1-3)]Man(b1-4)GlcNAc(b1-4)GlcNAc
Method in brief: as §1

[18] = biological target: Gal(b1-4)GlcNAc(b1-3)Gal(b1-4)GlcNAc(b1-3)Gal(b1-4)GlcNAc(b1-3)Gal(b1-4)GlcNAc(b1-3)Gal(b1-4)GlcNAc(b1-2)Man(a1-3)[Gal(b1-4)GlcNAc(b1-3)Gal(b1-4)GlcNAc(b1-3)Gal(b1-4)GlcNAc(b1-3)Gal(b1-4)GlcNAc(b1-3)Gal(b1-4)GlcNAc(b1-2)Man(a1-6)]Man(b1-4)GlcNAc(b1-4)[Fuc(a1-6)]GlcNAc
Method in brief: as §1

[19] = biological target: Gal(b1-4)GlcNAc(b1-3)Gal(b1-4)GlcNAc(b1-3)Gal(b1-4)GlcNAc(b1-3)Gal(b1-4)GlcNAc(b1-3)Gal(b1-4)GlcNAc(b1-2)[Gal(b1-4)GlcNAc(b1-3)Gal(b1-4)GlcNAc(b1-3)Gal(b1-4)GlcNAc(b1-3)Gal(b1-4)GlcNAc(b1-3)Gal(b1-4)GlcNAc(b1-6)]Man(a1-6)[Gal(b1-4)GlcNAc(b1-3)Gal(b1-4)GlcNAc(b1-3)Gal(b1-4)GlcNAc(b1-3)Gal(b1-4)GlcNAc(b1-3)Gal(b1-4)GlcNAc(b1-2)Man(a1-3)]Man(b1-4)GlcNAc(b1-4)[Fuc(a1-6)]GlcNAc
Method in brief: as §1

[20] = biological target: Gal(b1-4)GlcNAc(b1-3)[Fuc(a1-3)GlcNAc(b1-6)]Gal(b1-4)Glc
Method in brief: as §1

Gal3S(b1-4)Glc = biological target: Gal3S(b1-4)Glc
Method in brief: as §1

[21] = biological target: Gal3S(b1-4)[Fuc(a1-3)]Glc6S
Method in brief: as §1

Gal4S(b1-4)GlcNAc = biological target: Gal4S(b1-4)GlcNAc
Method in brief: as §1

[22] = biological target: GalNAc(a1-3)GalNAc(b1-3)Gal(a1-4)Gal(b1-4)GlcNAc
Method in brief: as §1

[23] = biological target: GalNAc(b1-3)Gal(a1-4)Gal(b1-4)GlcNAc(b1-3)Gal(b1-4)Glc
Method in brief: as §1

[24] = biological target: GlcNAc(a1-4)Gal(b1-4)GalNAc
Method in brief: as §1

[25] = biological target: GlcNAc(a1-4)Gal(b1-4)GlcNAc(b1-3)Gal(b1-4)Glc
Method in brief: as §1

[26] = biological target: GlcNAc(b1-2)[GlcNAc(b1-4)]Man(a1-3)[GlcNAc(b1-2)Man(a1-6)]Man(b1-4)GlcNAc(b1-4)GlcNAc
Method in brief: as §1

[27] = biological target: GlcNAc(b1-3)Gal(b1-4)GlcNAc(b1-2)[GlcNAc(b1-3)Gal(b1-4)GlcNAc(b1-6)]Man(a1-6)[GlcNAc(b1-3)Gal(b1-4)GlcNAc(b1-2)Man(a1-3)]Man(b1-4)GlcNAc(b1-4)GlcNAc
Method in brief: as §1

[28] = biological target: GlcNAc(b1-4)Gal(b1-4)GlcNAc
Method in brief: as §1

Man(a1-3)[Man(a1-6)]Man = biological target: Man(a1-3)[Man(a1-6)]Man
Method in brief: as §1

[29] = biological target: Neu5Ac(a2-3)Gal(b1-3)GalNAc(b1-4)[Neu5Ac(a2-8)Neu5Ac(a2-3)]Gal(b1-4)Glc
Method in brief: as §1

[30] = biological target: Neu5Ac(a2-3)Gal(b1-3)GlcNAc(b1-2)Man(a1-3)[Neu5Ac(a2-3)Gal(b1-3)GlcNAc(b1-2)Man(a1-6)]Man(b1-4)GlcNAc(b1-4)GlcNAc
Method in brief: as §1

[31] = biological target: Neu5Ac(a2-3)Gal(b1-3)GlcNAc(b1-3)GalNAc
Method in brief: as §1

[32] = biological target: Neu5Ac(a2-3)Gal(b1-3)[Fuc(a1-4)]GlcNAc
Method in brief: as §1

[33] = biological target: Neu5Ac(a2-3)Gal(b1-3)[GlcNAc(b1-6)]GalNAc
Method in brief: as §1

[34] = biological target: Neu5Ac(a2-3)Gal(b1-3)[Neu5Ac(a2-6)]GalNAc
Method in brief: as §1

[35] = biological target: Neu5Ac(a2-3)Gal(b1-4)GlcNAc(b1-2)Man(a1-3)[Neu5Ac(a2-3)Gal(b1-4)GlcNAc(b1-2)Man(a1-6)]Man(b1-4)GlcNAc(b1-4)[Fuc(a1-6)]GlcNAc
Method in brief: as §1

[36] = biological target: Neu5Ac(a2-3)Gal(b1-4)GlcNAc(b1-2)[Neu5Ac(a2-3)Gal(b1-4)GlcNAc(b1-6)]Man(a1-6)[Neu5Ac(a2-3)Gal(b1-4)GlcNAc(b1-2)Man(a1-3)][GlcNAc(b1-4)]Man(b1-4)GlcNAc(b1-4)GlcNAc
Method in brief: as §1

[37] = biological target: Neu5Ac(a2-3)Gal(b1-4)GlcNAc(b1-3)Gal(b1-4)GlcNAc(b1-3)GalNAc
Method in brief: as §1

[38] = biological target: Neu5Ac(a2-3)Gal(b1-4)[Fuc(a1-3)]GlcNAc(b1-2)Man
Method in brief: as §1

[39] = biological target: Neu5Ac(a2-6)Gal(b1-4)GlcNAc(b1-2)Man(a1-3)[Man(a1-6)]Man(b1-4)GlcNAc(b1-4)GlcNAc
Method in brief: as §1

[40] = biological target: Neu5Ac(a2-6)Gal(b1-4)GlcNAc(b1-2)Man(a1-6)[Man(a1-3)]Man(b1-4)GlcNAc(b1-4)GlcNAc
Method in brief: as §1

[41] = biological target: Neu5Ac(a2-6)Gal(b1-4)GlcNAc(b1-6)[Gal(b1-3)]GalNAc
Method in brief: as §1

[42] = biological target: Neu5Ac(a2-8)Neu5Ac(a2-3)Gal(b1-4)Glc
Method in brief: as §1

[43] = biological target: Neu5Ac(a2-8)Neu5Ac(a2-8)Neu5Ac(a2-3)Gal(b1-4)Glc
Method in brief: as §1

Neu5Ac(b2-6)GalNAc = biological target: Neu5Ac(b2-6)GalNAc
Method in brief: as §1

[44] = biological target: Neu5Gc(a2-8)Neu5Gc(a2-6)Gal(b1-4)GlcNAc
Method in brief: as §1

B1: Pwp1 (Candida glabrata) (protein)
chain: MGSSHHHHHHSSGLVPRGSHMASANPISITNVCQFPDNWARTAGFQATTVRLGLTIASNTYKELLNYPGLFNFATQKATVTQPNFSISGFPFFTGLYGLTVWPINLLVELQGYFVPPESGNYTFTLQGSDDAAILFFANPSTFACGSQNDWPQPREADITVTDTLVPSRTLYLVKGVAYPIRIAYYNGSGDGKLNVSFKDPSGTTHTDWKGYVWQYSNTCSTCTYT
glycan array binding signal (z-score) [1]: 2.14 | glycan array binding signal (z-score) (Fuc(a1-2)Gal(b1-4)Glc6S): -0.871 | glycan array binding signal (z-score) (Fuc(a1-2)Gal(b1-4)GlcNAc): 0.296 | glycan array binding signal (z-score) [2]: 0.714 | glycan array binding signal (z-score) [3]: 0.778 | glycan array binding signal (z-score) [4]: 0.51 | glycan array binding signal (z-score) [5]: -0.087 | glycan array binding signal (z-score) [6]: 0.301 | glycan array binding signal (z-score) [7]: 2.44 | glycan array binding signal (z-score) [8]: 2.36 | glycan array binding signal (z-score) [9]: 0.906 | glycan array binding signal (z-score) [10]: -0.825 | glycan array binding signal (z-score) [11]: 3.12 | glycan array binding signal (z-score) [12]: 1.94 | glycan array binding signal (z-score) [13]: -1.67 | glycan array binding signal (z-score) (Gal(a1-4)GlcNAc): 0.974 | glycan array binding signal (z-score) (Gal(b1-3)Gal): 0.861 | glycan array binding signal (z-score) (Gal(b1-3)Gal(b1-4)GlcNAc): -0.314 | glycan array binding signal (z-score) [14]: 1.92 | glycan array binding signal (z-score) (Gal(b1-3)GlcNAc): 0.448 | glycan array binding signal (z-score) [15]: -1.46 | glycan array binding signal (z-score) [16]: -0.345 | glycan array binding signal (z-score) [17]: 0.454 | glycan array binding signal (z-score) [18]: -0.637 | glycan array binding signal (z-score) [19]: -3.11 | glycan array binding signal (z-score) [20]: -1 | glycan array binding signal (z-score) (Gal3S(b1-4)Glc): 0.803 | glycan array binding signal (z-score) [21]: -0.627 | glycan array binding signal (z-score) (Gal4S(b1-4)GlcNAc): 0.267 | glycan array binding signal (z-score) [22]: -0.037 | glycan array binding signal (z-score) [23]: 1.77 | glycan array binding signal (z-score) [24]: -1.74 | glycan array binding signal (z-score) [25]: 1.72 | glycan array binding signal (z-score) [26]: 0.374 | glycan array binding signal (z-score) [27]: 0.839 | glycan array binding signal (z-score) [28]: -2.23 | glycan array binding signal (z-score) (Man(a1-3)[Man(a1-6)]Man): -1.51 | glycan array binding signal (z-score) [29]: 0.23 | glycan array binding signal (z-score) [30]: 1.89 | glycan array binding signal (z-score) [31]: 0.585 | glycan array binding signal (z-score) [32]: -1.74 | glycan array binding signal (z-score) [33]: 3.78 | glycan array binding signal (z-score) [34]: 0.612 | glycan array binding signal (z-score) [35]: 0.747 | glycan array binding signal (z-score) [36]: 2.29 | glycan array binding signal (z-score) [37]: 0.411 | glycan array binding signal (z-score) [38]: -1.41 | glycan array binding signal (z-score) [39]: -0.785 | glycan array binding signal (z-score) [40]: 0.335 | glycan array binding signal (z-score) [41]: -1.62 | glycan array binding signal (z-score) [42]: 0.642 | glycan array binding signal (z-score) [43]: -0.355 | glycan array binding signal (z-score) (Neu5Ac(b2-6)GalNAc): 1.13 | glycan array binding signal (z-score) [44]: 1.17
